Our source for the z-score values is PubChem BioAssay AID1628 (Sanford-Burnham Center for Chemical Genomics, 2009).

Among all 190,000 compounds or so, about 930 (0.49%) were called active.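 How the source made its calls: active means z-score of insulin promoter reporter brightness in nuclei below -3 at 5 µM, with at least 500 cells counted; inconclusive means wells with under 500 cells, flagged as toxic or sparse; inactive means the rest.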 The list shows a part of the results. Results with a measured potency or affinity are listed apart.

The nature of this assay: insulin promoter down-regulators in MIN6 cells, imaging, high-content screening, mouse beta cells (AID 1628). Conditions: MIN6 insulin promoter GFP reporter, at 5 µM, stronger effect = lower value.
`CCOc1cccc2cc(C(N)=O)c(=NCc3ccccc3)oc12`: the z-score is -3.34 (active). The result for `c1ccc2nc(-c3ccc4c(c3)OCO4)ccc2c1` reads -0.48 (inactive); that for `CCCCn1c(SCc2ncc(-c3ccccc3)o2)nc2cc(S(N)(=O)=O)ccc21`, -5.03 (active). On to `CCOc1ccc(CNC(=O)CCn2c(=O)oc3ccccc32)cc1`, for which the z-score was 3.4 (inactive). The result for `COc1cc(C(c2sc3nc(C)nn3c2O)N2CC(C)CC(C)C2)cc(OC)c1OC` (stereo not drawn) reads 0.98 (inactive); that for `CC(C)c1cccc(O)c(=O)c1`, -0.46 (inactive); that for `COc1cccc(/C=N/NC(=O)CCn2cnc3ccccc32)c1`, 3.74 (inactive). Turning to `Cc1cccn2c(=O)c(/C=C3\SC(=S)N(CC(C)C)C3=O)c(NCCCOC(C)C)nc12`, the z-score was 12.1 (inactive).

`CCc1cc2c(=O)n(Cc3ccco3)c(SCC(=O)N3CCCc4ccccc43)nc2s1`: the z-score was -3.14 (active). `CCCNc1nc2c(c(=O)n(C)c(=O)n2C)n1CCc1ccccc1`: the z-score was -5.56 (active). The result for `N/C(=N\OC(=O)N1c2ccccc2Sc2ccccc21)c1ccccc1` reads -3.28 (active); that for `Cc1nonc1NC(=O)CSc1nc2c(C)cccc2cc1C#N`, 12.5 (inactive); that for `CC(=O)Oc1cc2cccc(OC(C)=O)c(=O)c2c(OC(C)=O)c1OC(C)=O`, -0.38 (inactive). The result for `O=C(Nc1ccccc1)C(O)C(O)C(=O)Nc1ccccc1` (stereo not drawn) reads -0.63 (inactive); that for `Cc1ccc(S(=O)(=O)/N=c2\ccc(Cl)cn2C(F)F)cc1`, 2.64 (inactive).

Regarding `Cc1cccc2cc3c(N)c(C(=O)N4CCc5ccccc54)sc3nc12`, the z-score is 4.42 (inactive).

`CCn1c(NCCc2ccc(OC)c(OC)c2)nc2c1c(=O)n(C)c(=O)n2C`: the z-score is -5.44 (active). The result for `Cc1cc(NC(=S)N(Cc2ccc(Br)cc2)Cc2ccc(C(=O)O)cc2)ccc1Cl` reads 3.8 (inactive).

Take `O=C(CN1CCN(Cc2ccc3c(c2)OCO3)CC1)N1CCc2[nH]c3ccccc3c2C1`: the z-score was -4.04 (active). The result for `CC1CCN(C(=O)c2cc3nc(C4CC4)cc(C(F)(F)F)n3n2)CC1` reads -0.53 (inactive); that for `CCC(C)(C)n1nnnc1CN(Cc1ccco1)Cc1cc2cc3c(cc2[nH]c1=O)OCO3`, -2.22 (inactive); that for `CCCCC1=CC2=C(c3ccco3)C(=O)C(C)(OC(=O)c3ccc(OC)cc3)C(=O)C2=CN1CC(C)C` (stereo not drawn), 4.34 (inactive). The result for `COC(=O)c1sc2nc(-c3ccccc3)nc(N3CCN(C)CC3)c2c1C` reads -4.28 (active); that for `CCc1ccc(NC(=S)NCC2CCCN2CC)cc1` (stereo not drawn), 3.74 (inactive); that for `C=CCn1c(SCCOc2ccc(OC)cc2)nnc1C(C)NC(=O)Cc1ccc(OC)cc1` (stereo not drawn), 4.23 (inactive). For `COc1ccc(Nc2c(-c3ccco3)nc3ccc(C)cn23)cc1`, the z-score is 5.18 (inactive). `Cc1c(Cl)cccc1NC(=O)CN1CCN(CCN=CC2=C(O)CC(c3ccccc3)CC2=O)CC1` (stereo not drawn): the z-score is 2.18 (inactive). In the case of `COc1ccc(C2CC(=O)N(CCCN(C)CCc3ccc(OC)c(OC)c3)C2)cc1` (stereo not drawn), the z-score is 1.63 (inactive).

For `Cc1ccccc1C(=O)Nc1cccc(NC(=O)Cn2cnc3c(=O)n(C)c(=O)n(C)c32)c1`, the z-score was -5.95 (active). The result for `CSC1=NC(C)(C)CC2(C)Nc3ccccc3N12` (stereo not drawn) reads -3.03 (active); that for `CC(=O)c1cccc(NC(=O)c2c(F)c(F)c(F)c(F)c2F)c1`, 0.06 (inactive); that for `Cc1ccc(-n2c(C)nc3oc4ccccc4c(=O)c3c2=O)cc1`, 3.88 (inactive). Consider `CCOc1ccc(-n2c(=O)c3c4c(sc3n(CC(=O)NCC3CCCO3)c2=O)CCC4)cc1` (stereo not drawn), for which the z-score was 1.12 (inactive). Regarding `CC1Cc2ccccc2N1S(=O)(=O)c1cccs1` (stereo not drawn), the z-score is -6.66 (active). The result for `Clc1ccc2oc(-c3ccccn3)nc2c1` reads 3 (inactive); that for `Cc1ccc(SCc2cc(-c3ccc(Cl)cc3)no2)cc1`, 3.09 (inactive). As for `CC1CCc2cc(F)ccc2N1C(=O)c1ccc2c(c1)OCO2` (stereo not drawn), the z-score was -4.9 (active).

In the case of `C=CCN1C=CC(=CC=C(C#N)C#N)C=C1`, the z-score is 3.27 (inactive). As to `CCOC(=O)c1nnn(-c2nonc2N)c1-c1ccc(OCC)cc1`, the z-score was 3.82 (inactive). Take `Cc1cc(NC(=O)c2cccc(S(=O)(=O)N3CCCCCC3)c2)n(-c2ccccn2)n1`: the z-score is -3.67 (active). `CN1CCNC(=O)C1CC(=O)NCCC1=CCCCC1` (stereo not drawn): the z-score was 3.77 (inactive).

For the molecule `CN(C)c1nc(N)nc(/C(C#N)=C/C2CC3C=CC2C3)n1` (stereo not drawn), the z-score is 3.05 (inactive). With `CC(C)(C)NC(=O)NC(=O)CN1CCCc2ccccc21`, the z-score is 2.02 (inactive). The result for `Cc1ccn2c(NC3CCCCC3)c(C)nc2c1` reads 3.89 (inactive). The result for `Cc1ccc2nc(SCC(=O)Nc3ccc(C)c([N+](=O)[O-])c3)[nH]c2c1` reads -4.5 (active); that for `CCCCNC(=O)/C(C#N)=c1\s/c(=C\c2ccccc2OC(F)F)c(=O)n1CCCOC`, 4.53 (inactive). The result for `Cc1nn(-c2ccccc2)c(C)c1/C=N/NC(=O)CSc1nnc(SCc2ccccc2Cl)s1` reads -3.39 (active); that for `Cc1ccccc1OCc1n(CC(=O)OC2CC(C)CCC2C(C)C)c2ccccc2[n+]1C` (stereo not drawn), -5.14 (active). For `CC(=O)OCC(=O)c1c[nH]c2ccccc12`, the z-score is 0.26 (inactive). As to `O=C(Cn1ncn2c(cc3ccccc32)c1=O)NCc1ccco1`, the z-score is 3.78 (inactive).

Take `COc1c2ccoc2nc2c(OC)c(O)ccc12`: the z-score is -0.14 (inactive). As for `O=C(O)c1ccccc1NN=C1CCCCC1`, the z-score was -4.39 (active). With `Cc1ccccc1-c1nnc(-c2ccc(Cl)cc2)o1`, the z-score is 3.54 (inactive). Consider `COc1ccc(NC(=O)c2sc3nc(-c4cccnc4)ccc3c2N)cc1`, for which the z-score is 6.04 (inactive).

Take `O=C(NCCCN1CCCCCC1)C1CC(=O)N(C2CCCC2)C1` (stereo not drawn): the z-score is 4.02 (inactive).

`CC(C)Cn1c(N)c(C(=O)COC(=O)c2ccc3c(c2)OCCO3)c(=O)n(C)c1=O`: the z-score is -4.98 (active). Turning to `CCOc1ccc2[nH]c(=O)c(CN(Cc3cccs3)C(CC)c3nnnn3C(C)(C)CC)cc2c1` (stereo not drawn), the z-score was -3.01 (active). For the molecule `COc1ccc(C2C(=O)c3ccccc3C2=O)cc1OC`, the z-score is 3.02 (inactive). For `Cc1ccccc1NC(=O)/C(=C\c1cccs1)NC(=O)c1ccco1`, the z-score is -5.39 (active). The result for `Oc1c(C(c2ccccn2)N2CCCCC2)cc(Cl)c2cccnc12` (stereo not drawn) reads -5.13 (active). The result for `COc1ccc(-c2ccc(-c3nnc(Cc4ccc(OC)c(OC)c4)o3)cc2)cc1` reads -4.88 (active); that for `O=c1oc2c(CN3CCCCC3)c(O)ccc2cc1-c1nc2ccccc2[nH]1`, 3.57 (inactive); that for `CCOc1ccccc1NC(=O)C1CCN(S(=O)(=O)c2ccc(OC)c(OC)c2)CC1`, 0.9 (inactive). The result for `COc1cc(C)c(CNc2ccc(OC)c(OC)c2)cc1C` reads -4.27 (active); that for `O=C(O)C1CCN(C(=O)OCc2ccccc2)CC1`, -4.9 (active); that for `O=C(NN=C1CCN(Cc2ccccc2)CC1)c1cc(Br)ccc1O`, 1.47 (inactive).

`CCN1C(=O)/C(=C/C=C2\N(CC)c3cc(S(=O)(=O)N(C)C)ccc3N2c2ccccc2)SC1=S`: the z-score was 13.2 (inactive).

In the case of `CN1/C(=C\C=C2/SC(=S)NC2=O)C(C)(C)c2ccccc21`, the z-score is 13.4 (inactive). The result for `COc1cc2nc(/C=C/c3ccc(N(C)C)cc3)sc2cc1SC` reads 15.9 (inactive). For the molecule `Cc1ccc(-c2cc(N)n(-c3ccccc3)n2)cc1`, the z-score was 5.28 (inactive). The result for `CN(C)c1ccc(C(=O)c2ccc(N(C)C)c3ccccc23)cc1` reads -5.22 (active). Turning to `CCn1c(SCC(=O)Nc2cc(C)on2)nc2c(c1=O)SC(C)C2` (stereo not drawn), the z-score was -3.41 (active). The result for `O=C(O)c1ccn(COc2ccc(Br)cc2)n1` reads 4.62 (inactive). The result for `O=C1S/C(=C\c2ccc(N3CCOCC3)o2)C(=O)N1Cc1ccc(F)cc1` reads 8.79 (inactive); that for `COC(=O)c1ccc(C(=O)Nc2cc(Cl)ccc2Cl)cc1NC(=O)c1ccc(N(C)C)cc1`, -4.37 (active). With `CCCCn1nnnc1SCC(=O)Nc1cccc(C)n1`, the z-score is -4.7 (active). The result for `OC(COc1cccc2ccccc12)CN1CCN(c2ccccc2Cl)CC1` (stereo not drawn) reads 3.51 (inactive); that for `O=C(Nc1ccc(F)cc1)Nc1cc(OCC(F)(F)F)cc(OCC(F)(F)F)c1`, -3.21 (active).

As for `CO/N=C/c1ccc(N2CCN(C(=O)c3ccc(F)cc3)CC2)c([N+](=O)[O-])c1`, the z-score was -5.66 (active). Take `O=C1Nc2ccc(NS(=O)(=O)c3cccs3)c3cccc1c23`: the z-score was 1.61 (inactive).

`CC1(C)Cc2c(C#N)c(SCCOc3ccccc3)nc(N3CCOCC3)c2CO1`: the z-score was -3.51 (active). The result for `CCCn1c(SCC(=O)NC2CCCCC2)nnc1-c1ccncc1` reads 3.06 (inactive). Take `O=C(N/N=C/c1cn(-c2ccccc2)nc1-c1ccccc1)c1ccco1`: the z-score was -4.01 (active). For the molecule `Nc1ccc(C(=O)N/N=C/c2sc(N3CCOCC3)nc2-c2ccccc2)cc1`, the z-score is -4.08 (active). The result for `COc1ccc2c(OC)c3ccoc3nc2c1OC` reads -0.53 (inactive).

Consider `CNC(=O)c1ccc(-c2sc3nc(N4CCOCC4)c4c(c3c2N)CCCC4)o1`, for which the z-score was -3.66 (active).

Regarding `O=C(O)c1cc(-c2ccc(/C=C3/SC(=S)N(Cc4ccccc4)C3=O)o2)ccc1Cl`, the z-score is 4.28 (inactive). The result for `Cc1nccn1CCc1n[nH]c(=S)n1Cc1ccccc1` reads -4.01 (active); that for `COc1cc(OC)c(-c2c3cc(O)c(=O)cc-3oc3cc(O)c(O)cc23)cc1OC`, 11.4 (inactive). The result for `Cc1ccc(Cn2c(=N)n(CC(O)c3ccco3)c3ccccc32)cc1` (stereo not drawn) reads -11.4 (active); that for `Cc1cccn2c(=O)c(/C=C3\SC(=S)NC3=O)c(NCCCN3CCOCC3)nc12`, 5.45 (inactive); that for `CCS(=O)(=O)N1Cc2ccccc2CC1C(=O)OCC(=O)Nc1ccc(C)cc1` (stereo not drawn), 5.05 (inactive).

`CCN(CC)c1ccc(/C=C2/SC(=O)N(C(C)C)C2=O)o1`: the z-score was 17.3 (inactive).
